From PubChem BioAssay (NCATS) come the findings set out here.

Values joined by “and” are separate entries in the source; they are usually repeats but may differ in a detail not shown here. Identical values can stand only once. Inconclusive results are not listed. Some structures have more than one record in an assay (separate samples or runs), and their calls can disagree. Active and inactive are the calls of the source. Unless noted, the call rests on the fitted dose curve; in most records, active means well fitted curve in the direction sought with a large enough effect; inconclusive means small, poorly fitted or top-dose-only effect, or another doubt; inactive means no such curve, though single readings can be large; an effect the other way counts as inactive or inconclusive. Non-standard residues stand in square brackets, D forms with d. Residues, ends and D or L forms follow the SMILES beside them. *: point of attachment. Sta = CC(C)C[C@H](N)[C@@H](O)CC(=O)O; Isovaleryl = CC(C)CC(=O)*

The nature of test [1]: High-throughput drug toxicity screening in the BPDCN cell line Cal-1 (AID 1224825; call rule not given here). The following applies: Cal-1 BPDCN cell viability, qHTS; at 45.8 µM (top of the series) unless noted. Summed up: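 Exponentially growing Cal-1 cells, 500 per well in phenol red-free RPMI with 10% FBS, were exposed to compounds for 48 h at 37 °C, 5% CO2. Viability was read by CellTiter-Glo luminescence and normalised to DMSO (100%) and 9.2 uM bortezomib (0%).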
A general note: qHTS replaces the single test concentration by a dilution series.

Test [2] is described as follows: qHTS assay for measurement of the activity of small molecule inhibitors on Zika virus induced Caspase-3 activity in human iPSC derived neural progenitor cells (hNPCs) (AID 1224857). Further: nearly all actives have a fitted effect of over 65% in size. Further: potency means the concentration at half of the fitted maximal effect. Summed up: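 Values are percent inhibition of virus-induced caspase-3/7 signal, scaled between uninfected cells and ZIKV-infected cells. Infection used 2 FFU/cell for 6 h after 1 h compound exposure.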

The nature of test [3]: qHTS assay for measurement of the activity of small molecule inhibitors on Zika virus induced Caspase-3 activity in human astrocytoma cells (AID 1224859).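 Further: plate controls were ZIKV-infected untreated cells for no effect and uninfected cells for full effect.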 The method in brief: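 Compound added 1 h pre-infection; ZIKV 2 FFU/cell on SNB-19 cells, 6 h, 37 C/5% CO2. Caspase-Glo 3/7 luminescence; values as % inhibition of ZIKV-induced caspase activity.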
A short description of test [4]: qHTS Screen of the MIPE 4.0 Collection Against Ewings Sarcoma (RDES) (AID 1259252). Further: nearly all actives have a fitted effect of over 35% in size. Further: potency means the concentration at half of the fitted maximal effect. Summed up: (§1)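 Compound titrations go onto adherent log-phase cells 4 h after seeding, incubate 48 h at 37C, then CellTiter-Glo luminescence reports viability relative to DMSO and cell-free controls.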
Test [5] in a line: qHTS Screen of the MIPE 4.0 Collection Against Ewings Sarcoma (TC71) (AID 1259253). Further: nearly all actives have a fitted effect of over 40% in size. Further: potency means the concentration at half of the fitted maximal effect. Summed up: as §1
Test [6] in a line: qHTS Screen of the MIPE 4.0 Collection Against Ewings Sarcoma (EW8) (AID 1259255). Further: nearly all actives have a fitted effect of over 35% in size. Further: potency means the concentration at half of the fitted maximal effect.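 On viability: 100% = DMSO-treated cells and 0% = medium-only wells without cells.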 The method in brief: as §1
Test [7] in a line: qHTS Screen of the MIPE 4.0 Collection Against Ewings Sarcoma (TC32) (AID 1259256). Further: nearly all actives have a fitted effect of over 45% in size. Further: potency means the concentration at half of the fitted maximal effect. The method in brief:
as §1

Test [8] in a line: qHTS assay to identify small molecule inhibitors of chordoma cells - UCH-1 (AID 1259355). Further: on the % scale 0 is the no-effect control and ±100 the full control effect; nearly all actives have a fitted effect of over 55% in size. The method in brief:
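Luminescent ATP read-out (CellTiter-Glo, 30min at room temperature) measured viability of UCH-1 cells exposed for 48hr to test drugs at 15 concentrations, co-dosed with a five-agent combination of auranofin, camptothecin, doxorubicin, rubitecan and topotecan.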

Test [9] in a line: qHTS assay to identify small molecule inhibitors of chordoma cells - UCH-2 (AID 1259356). Further: on the % scale 0 is the no-effect control and ±100 the full control effect.
Test [10] in a line: NS1 protein of Zika virus - qHTS assay to identify small molecule inhibitors in human HEK 293 cells (AID 1347053). Further: nearly all actives have a fitted effect of over 55% in size. Further: potency means the concentration at half of the fitted maximal effect. The method in brief: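 HEK 293; 20 h pre-culture, 37 C/5% CO2; cpd 1 h pre-infection; ZIKV MR766, MOI = 0.5, 24 h, 37 C; TR-FRET NS1 readout (two anti-NS1 Abs); norm. to no-virus vs infected.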
Test [11] can be described thus: P-glycoprotein substrates identified in KB-3-1 adenocarcinoma cell line, qHTS therapeutic library screen (AID 1346986). Further: nearly all actives have a fitted effect of over 60% in size. Summed up: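 KB-3-1 parental cells and P-gp-overexpressing KB-8-5-11 (colchicine omitted during assay) plated at 500 cells/well, dosed in dose-response, incubated 72 h at 37 degree C. CellTiter-Glo luminescence read; KB-8-5-11 also tested with tariquidar.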

A short description of test [12]: P-glycoprotein substrates identified in KB-8-5-11 adenocarcinoma cell line, qHTS therapeutic library screen (AID 1346987). Further: nearly all actives have a fitted effect of over 65% in size. Further: potency means the concentration at half of the fitted maximal effect. The method in brief: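 P-gp-mediated resistance screen: KB-8-5-11 cells treated 72 h with compounds in dose-response. CellTiter-Glo viability.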
Test [13] can be described thus: Identifying Small Molecule Inhibitors of Pancreatic Cancer Stem Cells (A278, Adherent) (AID 1259361). Further: nearly all actives have a fitted effect of over 35% in size. The method in brief:
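Viability is scored by CellTiter-Glo luminescence 48 h after dosing, expressed as percent activity against vehicle and no-cell references. Spheroid formats rely on cells cultured 14 days in stem cell media beforehand.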

For test [14], the target named is Atrial natriuretic peptide receptor 1 (Homo sapiens) (UniProt P16066). The test is described as follows: Natriuretic polypeptide receptor (hNpr1) antagonism - Pilot screen (AID 1347049; calls by dose curve;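 further: agonist-evoked cGMP luminescence read 20 min after hNppA addition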; further: potency means the concentration at half of the fitted maximal effect). The method in brief: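 HEK293 cells co-expressing hNpr1 and the GloSensor pGS-40F cGMP luciferase sensor were preloaded with 2% GloSensor reagent for 2 h. Compounds were added for 30 min at room temperature, then cells were stimulated with 0.1 nM hNppA for 20 min before luminescence readout.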

Test [15] addresses Tyrosine-protein phosphatase non-receptor type substrate 1 (Homo sapiens) + Leukocyte surface antigen CD47 (Homo sapiens) (UniProt P78324+Q08722). The test is described as follows: CD47-SIRPalpha protein protein interaction - LANCE assay qHTS validation (AID 1347057; active means well fitted curve in the direction sought with a large enough effect in the signal ratio, with a control signal flat, not every such curve was filed as active; the % refers to the signal ratio; further: 0% is about no effect). The method in brief: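 First, His-tagged CD47 and Eu-labelled anti-His antibody met the compound for 30 min; next, site-specifically biotinylated SIRPalpha was added for 30 min; finally streptavidin-APC was added before reading the TR-FRET ratio.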
(In general: Time-resolved FRET reads energy transfer from a long-lived donor to a nearby acceptor.)

Chain of Atrial natriuretic peptide receptor 1 (Homo sapiens) (P16066 whole entry, looked up): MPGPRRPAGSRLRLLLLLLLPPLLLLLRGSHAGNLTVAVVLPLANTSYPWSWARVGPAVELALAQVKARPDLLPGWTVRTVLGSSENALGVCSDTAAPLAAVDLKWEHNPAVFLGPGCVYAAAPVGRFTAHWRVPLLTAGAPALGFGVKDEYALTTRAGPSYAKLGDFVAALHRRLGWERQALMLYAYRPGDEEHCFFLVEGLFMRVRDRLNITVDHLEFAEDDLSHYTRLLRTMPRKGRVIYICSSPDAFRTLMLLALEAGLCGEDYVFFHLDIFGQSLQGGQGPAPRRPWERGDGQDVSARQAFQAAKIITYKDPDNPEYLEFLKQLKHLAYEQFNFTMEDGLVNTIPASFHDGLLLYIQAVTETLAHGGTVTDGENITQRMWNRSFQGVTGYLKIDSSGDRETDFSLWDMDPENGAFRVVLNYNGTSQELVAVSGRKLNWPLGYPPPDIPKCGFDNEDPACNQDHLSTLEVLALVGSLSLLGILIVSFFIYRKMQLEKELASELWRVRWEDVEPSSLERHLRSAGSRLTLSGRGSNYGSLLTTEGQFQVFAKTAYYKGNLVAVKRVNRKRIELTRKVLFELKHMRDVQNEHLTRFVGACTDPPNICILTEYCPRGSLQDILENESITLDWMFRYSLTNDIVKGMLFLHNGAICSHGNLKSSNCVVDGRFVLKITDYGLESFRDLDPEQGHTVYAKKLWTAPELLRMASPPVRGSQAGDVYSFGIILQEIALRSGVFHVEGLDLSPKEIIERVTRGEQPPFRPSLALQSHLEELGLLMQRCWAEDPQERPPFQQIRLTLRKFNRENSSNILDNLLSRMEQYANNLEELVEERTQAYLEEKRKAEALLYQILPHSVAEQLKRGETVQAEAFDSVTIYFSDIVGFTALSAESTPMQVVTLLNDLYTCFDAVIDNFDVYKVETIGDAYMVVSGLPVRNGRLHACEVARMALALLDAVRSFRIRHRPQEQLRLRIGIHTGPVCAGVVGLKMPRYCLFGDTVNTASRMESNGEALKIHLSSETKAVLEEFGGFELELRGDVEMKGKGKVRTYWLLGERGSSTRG
Chain of Tyrosine-protein phosphatase non-receptor type substrate 1 (Homo sapiens) + Leukocyte surface antigen CD47 (Homo sapiens) (P78324 whole entry, looked up): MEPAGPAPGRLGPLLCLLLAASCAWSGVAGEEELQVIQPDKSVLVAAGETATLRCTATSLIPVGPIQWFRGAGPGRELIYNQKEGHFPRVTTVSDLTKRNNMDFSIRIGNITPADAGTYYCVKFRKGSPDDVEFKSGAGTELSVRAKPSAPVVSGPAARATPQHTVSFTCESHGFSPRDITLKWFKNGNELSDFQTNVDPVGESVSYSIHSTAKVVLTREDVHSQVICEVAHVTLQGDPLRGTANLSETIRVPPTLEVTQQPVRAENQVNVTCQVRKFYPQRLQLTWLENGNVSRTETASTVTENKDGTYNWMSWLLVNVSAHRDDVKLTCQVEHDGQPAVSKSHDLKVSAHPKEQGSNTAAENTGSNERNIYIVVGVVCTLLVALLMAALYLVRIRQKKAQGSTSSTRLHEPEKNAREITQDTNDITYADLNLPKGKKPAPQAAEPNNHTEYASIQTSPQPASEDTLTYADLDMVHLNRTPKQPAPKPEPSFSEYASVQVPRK
Chain of Tyrosine-protein phosphatase non-receptor type substrate 1 (Homo sapiens) + Leukocyte surface antigen CD47 (Homo sapiens) (Q08722 whole entry, looked up): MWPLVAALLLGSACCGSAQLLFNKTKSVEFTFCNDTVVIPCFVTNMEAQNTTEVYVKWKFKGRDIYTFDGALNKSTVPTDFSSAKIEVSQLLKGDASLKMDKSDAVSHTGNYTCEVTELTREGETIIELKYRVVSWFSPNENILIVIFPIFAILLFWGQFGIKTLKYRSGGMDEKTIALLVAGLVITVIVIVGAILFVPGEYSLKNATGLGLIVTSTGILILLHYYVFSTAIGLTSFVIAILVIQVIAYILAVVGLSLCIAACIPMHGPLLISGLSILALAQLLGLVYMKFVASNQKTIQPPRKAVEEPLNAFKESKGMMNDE

Turning to `CC(C)CC(=O)N[C@H](C(=O)N[C@H](C(=O)N[C@@H](CC(C)C)[C@@H](O)CC(=O)N[C@@H](C)C(=O)N[C@@H](CC(C)C)[C@@H](O)CC(=O)O)C(C)C)C(C)C` (Isovaleryl-VV[Sta]A[Sta]-OH), in test [1], the viability (% of control) stood at 39.4%. Besides, the Potency entry in [2], in test [3], in test [4], in test [5], in test [6] and in [7] was “inactive” each time. Besides, the Potency entry in [8] and in test [9] was “inactive” in each case.

Regarding `CCOC(=O)C1=C[C@@H](OC(CC)CC)[C@H](NC(C)=O)[C@@H](N)C1`, the viability (% of control) in test [1] was 106%. In addition, the Potency result in test [2], in test [3], in test [4], in test [6], in test [7] and in test [8] was “inactive” throughout. Besides, the Potency result in test [9] and in [10] was “inactive” throughout.

`CCCc1cc(=O)[nH]c(=S)[nH]1`: the viability (% of control) in test [1] worked out at 14.9%. The Potency entry in test [2], in [3], in test [4], in test [5], in [8] and in test [9] was “inactive” in each case. Moreover, the Potency entry in test [11], in test [12] and in test [10] was “inactive” each time.

Take `Cc1ccc(C(=O)c2cc(O)c(O)c([N+](=O)[O-])c2)cc1`: the viability (% of control) in [1] came out at 73.3%. The Potency entry in test [2] and in [3] was “inactive” throughout.

For `CC1=C(C(=O)O)N2C(=O)[C@@H](NC(=O)[C@H](N)C3=CCC=CC3)[C@H]2SC1`, the viability (% of control) in test [1] came out at 99.4%. Also, the Potency result in [2], in test [3], in test [4], in test [5], in test [6] and in test [7] was “inactive” each time. Also, the Potency result in [11], in test [12] and in test [10] was “inactive” in each case.

On to `Cc1ccc(S(=O)(=O)NC(=O)NN2CC3CCCC3C2)cc1` (stereo unspecified), for which the viability (% of control) in test [1] was 35.2%. Also, the Potency result in test [2], in test [3], in [9], in test [12] and in test [10] was “inactive” throughout. Moreover, the Potency in [4] was 18.7 µM (active); in [5] it was 16.6 µM (active).

As for `Nc1nc(Cl)nc2c1ncn2[C@H]1C[C@H](O)[C@@H](CO)O1`, in test [1], the viability (% of control) was found to be 12%. The Potency result in test [2], in test [3], in [8], in test [9] and in [12] was “inactive” in each case. In addition, the values for the Potency in test [4], in test [6] and in [7] were 0.235 µM (active), 0.372 µM (active) and 0.296 µM (active), respectively. The IC50 (viability decrease) in test [13] was 0.0959 µM (active).

`CCN(CC)C(=S)SSC(=S)N(CC)CC`: in [1], the viability (% of control) is 3.25%. In addition, the Potency in test [2] was 10 µM (active); in test [4], 0.118 µM (active); in test [6] it was 0.0187 µM (active); in test [12], 41.8 nM (active) and inactive; in test [14], 2.39 µM (active); in test [10] it was 8.33 µM (active). Also, the Potency result in test [3], in [7], in test [8] and in test [9] was “inactive” throughout. Also, in test [15], the outcome was inactive.

With `NS(=O)(=O)c1cc(C(=O)O)c(NCc2ccco2)cc1Cl`, in [1], the viability (% of control) amounted to 108%. Further, the Potency result in test [2], in test [3], in test [4], in test [6], in test [7] and in test [8] was “inactive” throughout. The Potency result in test [9] and in test [10] was “inactive” throughout.

On to `CNC[C@@H](O)[C@@H](O)[C@H](O)[C@H](O)CO`, for which, in [1], the viability (% of control) worked out at 115%. For the same molecule, the Potency entry in [2], in [3], in test [4], in [5], in [6] and in test [7] was “inactive” throughout. Moreover, the Potency entry in test [8], in [9] and in test [10] was “inactive” throughout.

As for `COc1ccccc1N1CCN(CCN(C(=O)C2CCCCC2)c2ccccn2)CC1`, in [1], the viability (% of control) was determined as 80.8%. The Potency result in test [2], in [3], in [4], in [5], in test [6] and in [7] was “inactive” throughout. The Potency entry in test [12], in [14] and in [10] was “inactive” in each case. In test [15], the result was inactive.

As to `COc1c(O)cc2c(c1O)[C@@H]1O[C@H](CO)[C@@H](O)[C@H](O)[C@H]1OC2=O`, in [1], the viability (% of control) amounted to 97.8%. The Potency result in [2], in test [3], in [4], in test [5], in test [6] and in [7] was “inactive” each time. Also, the Potency result in test [8], in [9] and in [10] was “inactive” throughout.

`COc1ccc2cc([C@H](C)C(=O)O)ccc2c1`: in test [1], the viability (% of control) is 135%. In addition, the Potency entry in test [2], in [3], in test [4], in test [6], in test [7] and in test [8] was “inactive” each time. For the same molecule, the Potency entry in test [9], in test [12], in test [14] and in test [10] was “inactive” each time. In addition, in [15], the result was inactive.

In the case of `c1cnc2cc3c(cc2n1)C1CNCC3C1`, the viability (% of control) in [1] amounted to 97.2%. Moreover, the Potency entry in [2], in test [3], in test [4], in test [6], in test [7] and in test [11] was “inactive” throughout. For the same molecule, the Potency entry in test [10] was “inactive”. Also, in [15], the outcome was inactive.

As to `CC1(C)CCC(C)(C)c2cc(NC(=O)c3ccc(C(=O)O)cc3)ccc21`, the viability (% of control) in test [1] was found to be 66%. The Potency entry in test [2], in [3], in test [8], in [9] and in test [12] was “inactive” in each case. Besides, the Potency was 23.5 µM (active) in [4] and 18.7 µM (active) in [5].

With `Oc1ccc(OCc2ccccc2)cc1`, in [1], the viability (% of control) came out at 18.2%. The Potency entry in test [2] was “inactive and 11.8 µM (active)”; in test [4], 2.35 µM (active); in test [5] it was 9.35 µM (active); in [6] it was 4.18 µM (active); in [7] it was 4.18 µM (active). For the same molecule, the Potency result in test [3], in [8], in test [9], in test [11], in [12] and in test [10] was “inactive” throughout.

In the case of `O=C(OC1C[C@H]2CC[C@@H](C1)[N+]21CCCC1)C(O)(c1ccccc1)c1ccccc1` (stereo partly specified), in test [1], the viability (% of control) is 99.2%. Besides, the Potency result in [2], in test [3], in test [4], in test [5], in test [6] and in test [7] was “inactive” in each case. Further, the Potency result in [8], in test [9], in [12] and in test [10] was “inactive” each time.

`Nc1ccn([C@@H]2O[C@H](CO)[C@@H](O)C2O)c(=O)n1` (stereo partly specified): the viability (% of control) in [1] worked out at 92.2%. Moreover, the Potency result in [2], in test [3], in [4], in test [5], in [6] and in [7] was “inactive” each time. In addition, the Potency result in test [8], in test [9], in test [11], in [14] and in [10] was “inactive” each time.

On to `O=C(CS(=O)Cc1ccco1)NCC=CCOc1cc(CN2CCCCC2)ccn1` (stereo unspecified), for which the viability (% of control) in test [1] was 112%. For the same molecule, the Potency entry in [2], in [3], in [4], in test [5], in test [6] and in test [7] was “inactive” each time. Further, the Potency entry in test [8], in test [9], in test [12] and in [10] was “inactive” in each case.
